Screening results as filed in PubChem BioAssay.
PvdQ inh: P. aeruginosa PvdQ acylase inhibitors, primary screen, biochemical, fluorescence, plate reader and imaging, single point | PvdQ acylase [Pseudomonas aeruginosa LESB58] | inhibition, % at 10 µM | purified PvdQ acylase | 0.063% of 340,000 active | AID 488965, 2010; in the data active = inhibition above about 30%, passing the limit was not always enough;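 note: 0% = vehicle neutral wells and 100% = reference inhibitor wells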
RAD54 branch: inhibitors of human RAD54 branch migration, primary screen, biochemical, fluorescence, single point; RAD54 Holliday junction branch migration, FAM/BHQ fluorescence; inhibition, % at 10.4 µM; 0.14% of 360,000 active; AID 602329, 2012;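 active = mean normalized replicate activity at least 40 and at least half of replicates scoring 40 or more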;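 note: 0% = median of neutral control wells and 100% = median of positive control wells; inhibitors cause a drop in the FAM fluorescence signal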
Target sequence (Q92698 whole entry, looked up): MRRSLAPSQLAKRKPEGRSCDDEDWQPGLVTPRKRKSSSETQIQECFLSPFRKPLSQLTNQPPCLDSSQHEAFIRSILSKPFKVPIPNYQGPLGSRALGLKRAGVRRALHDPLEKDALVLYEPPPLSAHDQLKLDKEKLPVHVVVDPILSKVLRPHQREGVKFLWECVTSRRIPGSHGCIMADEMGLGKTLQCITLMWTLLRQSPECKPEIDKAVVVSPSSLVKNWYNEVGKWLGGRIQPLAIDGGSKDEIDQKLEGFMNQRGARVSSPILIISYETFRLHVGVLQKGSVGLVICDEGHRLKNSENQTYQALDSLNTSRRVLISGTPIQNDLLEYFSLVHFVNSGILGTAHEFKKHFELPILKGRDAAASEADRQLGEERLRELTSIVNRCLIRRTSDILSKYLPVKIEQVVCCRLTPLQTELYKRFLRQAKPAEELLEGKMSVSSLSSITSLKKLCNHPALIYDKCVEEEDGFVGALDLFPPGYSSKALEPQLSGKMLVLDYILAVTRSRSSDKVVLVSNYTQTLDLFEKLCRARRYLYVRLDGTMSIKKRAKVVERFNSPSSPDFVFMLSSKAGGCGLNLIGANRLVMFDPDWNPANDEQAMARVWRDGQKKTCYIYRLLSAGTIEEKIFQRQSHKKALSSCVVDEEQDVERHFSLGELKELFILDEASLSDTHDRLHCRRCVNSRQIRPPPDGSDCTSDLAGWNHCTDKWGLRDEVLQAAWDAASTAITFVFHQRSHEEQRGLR
dFosB activator: activators of delta FosB homodimer, primary screen, biochemical, fluorescence polarization, TAMRA-CDK5 oligo, single point | purified delta FosB; percent of positive-control signal above neutral wells | activation, % at 25 µM | 0.99% of 340,000 active;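 active = mean activation above about 17%, with every replicate also reaching it, limit read from the data, passing the limit was not always enough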
RAD52 inh: RAD52 DNA annealing inhibitors, primary screen, biochemical, FRET, single point, set 2; recombinant RAD52 DNA annealing, FRET fluorescence; inhibition, % at 18.7 µM; 0.46% of 360,000 active; AID 651710, 2012; DNA repair protein RAD52 homolog (Homo sapiens), P43351;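 active = every replicate showing at least 50% inhibition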
CFTR F508del cor: F508del CFTR correction, initial screen, CFBE line, single point; AID 720511, 2013; activity (quench increase), % at 7.58 µM; 0.36% of 350,000 active; CFBE cells, YFP halide quenching; stimulated with forskolin plus potentiator P3; % fluorescence drop versus neutral controls;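 active = mean added fluorescence quench of at least 8% versus neutral control, with both replicates also reaching 8%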;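 note: cells transiently co-express mutant CFTR-F508del with the halide-sensitive YFP; corrector assay measuring rescue of mutant channel to the surface after 24 h compound exposure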
N-glyco inh: increase of ERlucT glycosylation luciferase signal, primary screen, N-linked glycosylation inhibitor project, D54 ERlucT cells, luminescence, set 2. reporter increase, % at 12.5 µM. 0.23% of 360,000 active. D54 ERlucT glycosylation luciferase reporter, 24 h; percent of 100 nM tunicamycin response. AID 588692, 2011;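 active = mean luciferase reporter signal, scaled so untreated is 0 and the glycosylation-blocking control 100, at or above a set limit in every replicate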;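 note: luciferase carries N-glycosylation sites so blocking glycosylation raises the light; 0% = median of neutral control wells and 100% = median of 100 nM tunicamycin wells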
DNA binder FP: DNA-binding compounds via dye displacement, dose response, artefact control for RAD52 inhibitor project, biochemical, fluorescence polarization, cherry-pick; shares compounds with RAD52 inh; 8% of 1,000 active; AID 652128, 2013; AC50, µM; Salmon sperm DNA/acridine orange FP displacement;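 active = fitted half-maximal concentration for signal loss at or below twice the highest dose tested, in every separate run, actives reach about 64 µM in these data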
* hit, by the source's call. This is a sample that favours compounds with a hit; in the whole collection about 1.5% have one here.

Results for C[C@@H]1CN([C@@H](C)CO)C(=O)c2cc(C#Cc3ccccc3)cnc2O[C@@H]1CN(C)C(=O)c1ccccc1F ?
RAD54 branch: -1; RAD52 inh: 15; CFTR F508del cor: -3

How did CCc1nc(N=C(N)N)nc2ccccc12 do in these assays?
RAD52 inh: 63*; CFTR F508del cor: 6; DNA binder FP: inactive

How did COCC(=O)Nc1ccc2c(c1)C(=O)N(C)C[C@H](OC)[C@H](C)CN(C(=O)CC1CC1)[C@@H](C)CO2 do in these assays?
RAD54 branch: -6; RAD52 inh: -15; CFTR F508del cor: -5

Results for NS(=O)(=O)c1ccc(NC(=O)c2ccc(-c3ccccc3)cc2)cc1 ?
PvdQ inh: 2; dFosB activator: 12; RAD52 inh: -36; CFTR F508del cor: 0; N-glyco inh: 0

How did CCCOc1cccc(C(=O)NC(=S)Nc2ccc(N3CCN(C)CC3)cc2)c1 do in these assays?
PvdQ inh: -16; dFosB activator: -1; RAD52 inh: 66*; CFTR F508del cor: 3; N-glyco inh: 2; DNA binder FP: inactive

Results for COC(=O)C1=CN(Cc2ccccc2)C=C(C(=O)OC)C1c1ccc(OC)c(OC)c1 ?
PvdQ inh: -31; RAD54 branch: -22; dFosB activator: -23; RAD52 inh: -10; CFTR F508del cor: 3; N-glyco inh: 0

What do the screens show for `O=C(C[C@@H]1CC[C@@H](NC(=O)c2ccc3c(c2)OCO3)[C@H](CO)O1)NC1Cc2ccccc2C1`?
RAD54 branch: -4; RAD52 inh: -10; CFTR F508del cor: -1

How did CCN1CCN(Cc2ccc(NC(=O)c3cc(NC(=O)c4nccnc4N)cc(OC)c3)cc2C(F)(F)F)CC1 do in these assays?
PvdQ inh: -12; RAD54 branch: 11; dFosB activator: -32; RAD52 inh: 39; CFTR F508del cor: 0; N-glyco inh: -8

Results for Cc1ccc2nc(N(CCCN(C)C)C(=O)c3ccc(S(=O)(=O)N4CCCCCC4)cc3)sc2c1 ?
PvdQ inh: -14; RAD54 branch: 3; dFosB activator: -9; RAD52 inh: 61*; CFTR F508del cor: 0; N-glyco inh: -6; DNA binder FP: inactive

Results for Cc1ccccc1CSc1nc2[nH]ncc2c(=O)[nH]1 ?
PvdQ inh: -8; dFosB activator: -17; RAD52 inh: -15; CFTR F508del cor: 3; N-glyco inh: -2

How did O=C(CCCCCN1C(=O)c2ccccc2C1=O)Nc1ccccc1 do in these assays?
PvdQ inh: 3; RAD54 branch: 0; dFosB activator: -1; N-glyco inh: 4

How did C/C(=N\NC(=O)Nc1ccccc1)c1ccccc1 do in these assays?
PvdQ inh: 3; RAD54 branch: -6; dFosB activator: -9; RAD52 inh: 100*; CFTR F508del cor: 2; N-glyco inh: 2; DNA binder FP: inactive

What do the screens show for `c1ccc(Nc2ccc(NCCc3c[nH]c4ccccc34)cc2)cc1`?
RAD52 inh: 78*; CFTR F508del cor: 3; DNA binder FP: inactive

How did CN(C)CCCNC(=O)C[C@@H]1CC[C@@H](NS(=O)(=O)c2ccccc2)[C@H](CO)O1 do in these assays?
RAD54 branch: 2; RAD52 inh: -10; CFTR F508del cor: -3
